# Measurements: paper PMC5540273 (PLoS ONE, 2017)
# What was measured:
# Details in all cases: concentration: 1 μM, replicates: in singlicate; n = 1
# [1] = test system: SRPK1
# [2] = test system: SRPK2
# [3] = test system: SRPK3
# [4] = test system: STK16
# [5] = test system: STK33
# [6] = test system: STK35
# [7] = test system: STK36
# [8] = test system: STK39
# [9] = test system: SYK
# [10] = test system: SgK110
# 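Further: KINOMEscan kinase panel screen.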
Structure (SMILES),%Inh [1] [%],%Inh [2] [%],%Inh [3] [%],%Inh [4] [%],%Inh [5] [%],%Inh [6] [%],%Inh [7] [%],%Inh [8] [%],%Inh [9] [%],%Inh [10] [%]
Nc1ncnc2c1ncn2-c1ccc(Cl)cc1 [AH2635],0,13,0,3,0,0,0,0,31,0
CCn1c(-c2nonc2N)nc2ccccc21 [SB-693162/GW549034],0,0,24,23,15,0,0,37,0,0
COc1ccc(Nc2nccc(N3CCC(NS(=O)(=O)c4ccc(NC(C)=O)cc4)C3)n2)cc1 (centres unmarked) [GSK1379729],35,0,63,19,10,14,3,2,35,4
COc1ccc(-c2coc3ccc(-c4nnc(SCc5cccc(C#N)c5)o4)cc23)cc1,0,0,0,20,0,26,8,0,14,10
CCC(=O)c1c(-c2ccccc2)c2cc(Cl)ccc2c(=O)n1Cc1cc(S(C)(=O)=O)n(CC(F)F)n1,0,2,0,0,0,0,0,0,0,31
CCC(=O)c1c(-c2ccccc2)c2cc(Cl)ccc2c(=O)n1Cc1cc(S(C)(=O)=O)n(CCC(C)(C)O)n1,3,53,11,1,8,15,11,0,25,9
COc1cccc(C2=C(N(C)c3ccccc3)C(=O)NC2=O)c1 [SB-334865],0,7,0,22,0,0,0,7,9,0
CCC(=O)c1c(-c2ccccc2)c2cc(Cl)ccc2c(=O)n1Cc1ccc(C(=O)O)cc1,0,10,0,0,0,0,0,23,0,49
Nc1nc(N)c2nc(-c3ccccc3)[nH]c2n1 [SKF-12778],37,0,22,1,19,5,0,11,43,0
C[C@@H]1CC[C@H](C(=O)NC2CCCCC2)CN1c1cc(-c2ccc3c(N)n[nH]c3c2)nc(N)n1 [GSK2291363],77,5,36,21,57,0,0,0,37,0
COc1cc(Nc2nccc(N3CCC(NC(=O)C(C)c4ccc(Cl)cc4)C3)n2)cc(OC)c1OC (centres unmarked) [GSK1379757],26,3,52,39,0,0,0,0,20,0
Nc1nc(-c2ccccc2F)c(-c2ccnc3ccccc23)s1 [GW560459],25,0,0,7,0,0,0,1,32,0
O=C1NC(=O)C(c2ccccc2)=C1Nc1cccc(O)c1 [SB-390534],20,7,0,0,4,2,0,4,6,0
COc1cc2nccc(Nc3ccc(OCc4ccc(NC(C)=O)cc4)cc3)c2cc1OC.Cl [GW440135],42,12,23,2,15,3,29,3,6,21
CC(C)(C)c1ccc(C(=O)Nc2cn3cc(-c4ccccc4)ccc3n2)cc1,0,3,0,0,3,47,8,0,0,0
Cc1cccc(-c2nc(Nc3ccc4c(cnn4C)c3)c3ccccc3n2)n1 [GW876731],0,0,0,5,0,0,2,33,24,6
CN1C(=O)C(Nc2ccccc2)=C(c2ccccc2)C1=O [SB-300079],0,0,0,0,9,0,0,0,3,0
